In PubChem BioAssay AID2501 (Southern Research Specialized Biocontainment Screening …, 2010):
Hit rate of the full screen: of about 2,200 compounds, about 1,200 (55%) were called active. So high a share suggests a set chosen from earlier hits. Some of the results follow. A number with no mark means an inactive call. The limit is not given here; nearly all actives have IC50 up to about 92 µM.

Assay: counter assay for TAg ATPase ADP read-out – biochemical, ADP-Hunter, fluorescence, counter-screen (AID 2501);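 also: purified T antigen ATPase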;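 as to inhibition: 0% = enzyme with vehicle and 100% = reference inhibitor wells; higher means more inhibition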
Conditions: series mostly up to 100 µM; inhibition: at the top concentration

Row | SMILES | IC50 | inhibition
1 | OCC1CCCN(C(=S)Nc2ccc(Nc3ccccc3)cc2)C1 (stereo not drawn) | 3.07 µM (active) | 
2 | COc1ccc(-c2c(C)n([O-])c3c([n+]2=O)CCCCC3)cc1OC |  | -3.4%
3 | N#CC(C#N)=C(N)/C(C#N)=C/c1cc(O)c(O)c(O)c1 | 13.6 µM (active) | 
4 | Cc1ccc(/C=C2/SC(=O)NC2=S)o1 | 4.25 µM (active) | 
5 | NNC(=O)c1sc2nc(N3CCOCC3)c3c(c2c1N)CCCC3 | 36.6 µM (active) | 
6 | C=CCN1C(=O)/C(=C\C(C)=C\c2ccccc2)SC1=S |  | -42.1%
7 | CC(=O)O[C@H]1C[C@@]2(C)[C@@H](C[C@@H](O)[C@H]3[C@@]4(C)CC[C@@H](O)[C@@H](C)[C@@H]4CC[C@@]32C)/C1=C(\CCC=C(C)C)C(=O)O |  | -1.81%
8 | CCCCNC(=O)c1sc(=S)n2c1[nH]c(=O)c1ccccc12 | 57.9 µM (active) | 
9 | O=c1cc(CN2CCN(Cc3ccccc3)CC2)c2ccc(O)c(O)c2o1 | 10.9 µM (active) | 
10 | COc1ccc(N(CC(=O)NCCc2cccc(C)c2)S(=O)(=O)c2c(C)noc2C)cc1 |  | -11.9%
11 | NNC(=O)C(=O)Nc1ccc(O)cc1 | 5.13 µM (active) | 
12 | CCn1c(SCC(=O)c2ccc(O)c(O)c2)nnc1-c1ccccc1OC | 3.84 µM (active) | 
13 | COc1ccc(NC2CCCN(C(=O)c3c(C)noc3C)C2)cc1 (stereo not drawn) | 6.38 µM (active) | 
14 | COc1ccc2c(c1)C(=O)Cc1ccccc1O2 |  | -33.9%
15 | Cc1cc(-c2nc3c4c5c(sc4[nH]c(=O)n3n2)CCC5)c(C)o1 |  | 29.2%
16 | Cc1cc(=O)c2ccccc2s1 |  | -17.1%
17 | O=C(CSc1nc2ccccc2n1CCc1ccccc1)c1ccc(O)c(O)c1 | 43.4 µM (active) | 
18 | Cc1c(C)n(Cc2ccccc2)c2ncnc(NN)c12 |  | -100%
19 | Cc1cc(C)nc(NC(=O)c2ccc(Cl)cc2)n1 |  | -13.1%
20 | Cc1oc(-c2cccs2)nc1CN1CCN(C(C)C)C(CCO)C1 (stereo not drawn) |  | -11.3%
21 | Cn1cccc1Cc1nnc(SCC(=O)NCC2CCCO2)n1C (stereo not drawn) |  | 11.1%
22 | COc1ccc(NC(=O)N2CCCc3cc(C)ccc32)c(OC)c1 |  | -15.2%
23 | COc1ccc(C2CC(=O)N3CN(c4ccc(C)c(Cl)c4)CSC3=C2C#N)cc1 (stereo not drawn) |  | 24.2%
24 | O=C(CSc1n[nH]c(-c2ccccc2)n1)c1ccc(O)c(O)c1 | 10 µM (active) | 
25 | Cc1ccc(NC(=O)CN2C(=O)N/C(=C\c3cccn3-c3cccc(C(=O)O)c3)C2=O)cc1 |  | 11.3%
26 | CN(C)c1ccc(NC(=O)CCN2CCN(c3ccccn3)CC2)cc1 | 4.88 µM (active) | 

Row | SMILES | IC50 | inhibition
27 | CN(C)/C=C(\C#N)C(=O)Nc1ccc(O)cc1F | 10.3 µM (active) | 
28 | O=C(N/N=C/c1ccc(O)c(O)c1)C1CC1 | 4.15 µM (active) | 
29 | Cc1ccc(-n2c(=O)c3c4c(sc3n3c(=S)[nH]nc23)CCC4)cc1 | 14.2 µM (active) | 
30 | O=C(N/N=C(\c1ccccc1)c1cccnc1)c1cc(O)ccc1O | 3.71 µM (active) | 
31 | CS(=O)(=O)c1ccc2c(c1)SC1=NC(=O)/C(=C/c3ccco3)C(=N)N12 |  | 2.61%
32 | N#CC1(NC(=O)COC(=O)c2cc(O)c3ccccc3c2O)CCCCC1 |  | -260%
33 | O=C1NN(c2ccccc2)C(=O)/C1=C\c1coc2ccc(O)cc2c1=O | 10.7 µM (active) | 
34 | Oc1ccc(CCNc2c3ccccc3nc3ccccc23)cc1O | 6.72 µM (active) | 
35 | Cc1ccc(C(C(=O)NCc2ccc(F)cc2)N(CCCO)C(=O)C2COc3ccccc3O2)o1 (stereo not drawn) |  | -18.2%
36 | CCN(CC)CCCN(C(=O)c1cccs1)c1nc(-c2ccc(OC)cc2)cs1 |  | -6.38%
37 | O=C(COc1ccccc1[N+](=O)[O-])N/N=C/c1ccc(O)cc1 | 6.73 µM (active) | 
38 | Oc1ccccc1C(=S)N1CCCCCC1 | 13.9 µM (active) | 
39 | O=C1C=C(Nc2ccc(O)cc2)CC(c2ccco2)C1 (stereo not drawn) | 3.1 µM (active) | 
40 | Cn1cccc1/C=N/NC(=O)c1cccc(OC(F)(F)C(F)F)c1 |  | -48.6%
41 | CCCCNC(=S)N(CCN(C)C)Cc1cc2cc3c(cc2[nH]c1=O)OCCO3 |  | 1.93%
42 | Brc1ccc(-c2nn3c(-c4ccco4)nnc3s2)o1 |  | -1.31%
43 | O=C(CCSc1ccc(Cl)cc1)N1CCN(c2ccc(O)cc2)CC1 | 7.46 µM (active) | 
44 | CCC(C)[C@H](N)c1nnc(SCC(=O)Nc2cccc(Cl)c2)o1 (stereo partly drawn) |  | -16.3%
45 | COc1cc(/C=N/NC(=O)c2nc(C)cc(C)n2)ccc1O | 2.74 µM (active) | 
46 | O=C(Nc1ccc(O)cc1)/C(=C/c1ccco1)NC(=O)c1ccccc1 | 3.43 µM (active) | 
47 | O=C(O)Cc1c[nH]c2cccc(O)c12 | 34.4 µM (active) | 
48 | O=C1NC(=NCc2ccccc2)S/C1=C/c1ccc(O)cc1 | 8.9 µM (active) | 
49 | CCn1c(=O)n(CC)c2cc(N)ccc21 | 4.09 µM (active) | 
50 | C=CCOC(=O)C1=C[C@@H](c2ccc3c(c2)OCO3)C[C@@H](OCCCCO)O1 |  | 11.6% [at 50 µM]
51 | O=C(CCO)c1ccc(O)cc1 |  | 9.16%
52 | COCCCNc1nnc(Cc2ccc(Cl)cc2)c(=O)[nH]1 |  | 1.77%

Row | SMILES | IC50 | inhibition
53 | NC(=O)[C@@H]1CCCCNc2c(I)cc([N+](=O)[O-])cc2C(=O)N[C@@H](CCC(=O)O)C(=O)N[C@@H](CO)C(=O)N1 |  | 7.6%
54 | CCN(CC)C(=S)SSC(=S)N(CC)CC |  | -2.02%
55 | Oc1ccc(-c2nc3cnccn3c2Nc2ccc3c(c2)OCCO3)cc1 | 3.53 µM (active) | 
56 | C=CCn1c(SCC(=O)c2ccc(O)c(O)c2)nnc1-c1cccnc1 | 8.61 µM (active) | 
57 | O=c1c2ccccc2nc(COc2ccccc2)n1/N=C/c1ccc(O)c(O)c1 | 12.1 µM (active) | 
58 | Cc1ccc(/C(O)=C2/C(=O)C(=O)OC2c2ccc(Cl)cc2)cc1 (stereo not drawn) |  | -3.47%
59 | Cc1ccc(S(=O)(=O)Nc2cc(NC(=O)CN3CCOCC3)ccc2Cl)cc1 |  | -29%
60 | COc1ccc(NN=Nc2nc3c([nH]2)c(=O)n(C)c(=O)n3C)cc1 | 25.4 µM (active) | 
61 | CC1=C(C)CS(=O)N(S(=O)(=O)c2ccccc2)C1 (stereo not drawn) |  | 0.26%
62 | CCCOCC1CC(CCc2nc(=S)[nH][nH]2)C(=O)O1 (stereo not drawn) |  | 17%
63 | COc1ccc(N2CCC(CNC(=S)Nc3c(C)cccc3C)C2)cc1 (stereo not drawn) | 7.45 µM (active) | 
64 | N#C/C(=C/c1ccc(O)c(O)c1)c1nc2ccccc2[nH]1 | 5.71 µM (active) | 
65 | Cc1cccc(N2CCN(C(=O)Cn3sc4nc(C)cc(C)c4c3=O)CC2C)c1 (stereo not drawn) |  | -23.9%
66 | CN1\C(=C/C=C/C=C/C=[N+](C)C)C(C)(C)c2ccccc21 | 12.3 µM (active) | 
67 | COC(=O)c1[nH]c2ccc(Br)cc2c1NC(=O)Oc1ccccc1 |  | 22.8%
68 | O=C(CSc1nc2ccccc2o1)N/N=C/c1ccc(O)c(O)c1 | 7.74 µM (active) | 
69 | CCOC(=O)c1sc(N)nc1C(C)C |  | 22.1%
70 | COc1ccc(N2C(=NC(C)=O)SC3CS(=O)(=O)CC32)cc1OC (stereo not drawn) |  | -4.91%
71 | C=CCSC1=NC(=O)/C(=C/c2cccs2)S1 |  | -34%
72 | COc1cc(/C=N/NC(=O)c2ccccc2O)ccc1OC(=O)CC1SC(=O)NC1=O (stereo not drawn) | 33.4 µM (active) | 
73 | Cc1ccccc1CN(C)C(=O)COC(=O)CSc1ccc([N+](=O)[O-])cc1 |  | -30.8%
74 | O=C(O)c1cc(S(=O)(=O)O)cc(Nc2c3ccccc3nc3ccccc23)c1O | 14.7 µM (active) | 
75 | Cc1ccccc1NC(=O)c1cc(N)ccc1N1CCCCC1 | 5.41 µM (active) | 
76 | Cc1ccc(C(=O)N2CCN3C(=O)c4ccccc4C23c2ccccc2)cc1 (stereo not drawn) |  | -13.8%
77 | O=S(=O)(Nc1ccc2c(c1)nc1n2CCOC1)c1ccccc1 |  | -20.6%
78 | O=C(O)/C=C/C(=O)Nc1ccc(Cl)cc1C(=O)c1ccccc1 |  | 14.6%

Row | SMILES | IC50 | inhibition
79 | CN=C1S/C(=C\c2ccc(O)c(OC)c2)C(=O)N1C | 4.35 µM (active) | 
80 | CCCCOC(=O)Nc1ccc(N(C)C)cc1 | 4.65 µM (active) | 
81 | Nc1ccc2nc(CCCCCCCCc3nc4ccc(N)cc4[nH]3)[nH]c2c1 | 6.38 µM (active) | 
82 | COc1ccccc1CNC(=O)c1ccc(CS(=O)Cc2cccc(Cl)c2)o1 (stereo not drawn) | 12.8 µM (active) | 
83 | Clc1cc(NCc2cccs2)ccc1N1CCOCC1 | 31.5 µM (active) | 
84 | O=C(C1=C[C@@H](c2ccc(Br)cc2)C[C@@H](OCCCCO)O1)N1CCOCC1 |  | 10.4%
85 | COc1ccc(N2CCN(C(=O)NC3CC(=O)N(c4ccc(OC)cc4)C3)CC2)cc1 (stereo not drawn) | 26.8 µM (active) | 
86 | CNC(=S)N1CCN(c2ccc(OC)cc2)CC1 | 8.87 µM (active) | 
87 | COc1ccc(S(=O)(=O)N(CC(=O)NCc2ccccn2)c2ccc(Cl)cc2)cc1 |  | 12.9%
88 | Cc1cc(C)nc(NC2=NCC(=O)N2c2cc(Cl)cc(Cl)c2)n1 |  | -31%
89 | O=C1/C(=C/c2ccncc2)SC(=S)N1Nc1ccccc1 | 77.6 µM (active) | 
90 | O=c1[nH]c2cc3c(cc2cc1CN(Cc1cccnc1)Cc1nnnn1Cc1ccco1)OCCO3 |  | -30.1%
91 | COc1cc(/C=C2\C(C)=C(C#N)c3nc(N)c(C#N)c(C)c32)ccc1OCC(=O)O |  | 25.9%
92 | COc1ccc2cc(-c3[nH]ncc3CN3CCCN(c4ccccc4)CC3)ccc2c1 |  | 4.26%
93 | CC1=C(C(=O)OCC(C)C)C(c2cccs2)NC(=S)N1 (stereo not drawn) |  | 21.6%
94 | Nc1ccc2c(c1)-c1ccccc1S(=O)(=O)N2 | 2.89 µM (active) | 
95 | CC1(C)OC(=O)C(=NNc2ccc(O)cc2)C(=O)O1 | 3.09 µM (active) | 
96 | CCOc1ccc(NCc2cccn2-c2nnc(N3CCC(C(=O)NCCCN4CC(C)CC(C)C4)CC3)s2)cc1 (stereo not drawn) | 7.15 µM (active) | 
97 | CN1CN(C)c2cccc3cccc1c23 | 13.5 µM (active) | 
98 | COCCN=C1Sc2nc3c(C)cccc3cc2CN1Cc1ccco1 | 13.7 µM (active) | 
99 | O=C(N/N=C/c1ccc(OC(=O)c2ccco2)cc1)c1ccc[n+]([O-])c1 | 41.7 µM (active) | 
100 | Cn1c(SCC(=O)N/N=C/c2ccc(O)c(O)c2)nc2ccccc21 | 6.12 µM (active) | 
101 | COc1cc(-c2nc(=S)[nH][nH]2)cc(OC)c1OC | 10.7 µM (active) | 
102 | COc1cc(/C=N/NC(=O)c2cccc([N+](=O)[O-])c2)ccc1O | 2.38 µM (active) | 
103 | O=C(Nc1ccc(Cl)c(Cl)c1)Oc1ccc(NC(=O)c2ccco2)cc1 | 23.2 µM (active) | 
